miR-122 inh: activators of miR-122 sensor in Huh7 cells. Huh7 psiCHECK-miR122 Renilla luciferase sensor, 48 h. activation, % at 12.5 µM. 340,000 compounds, 0.14% hits. AID 623901;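 active = mean activation of 30% or more, with every replicate also reaching 30%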;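 also: higher luciferase signal means stronger suppression of miR-122 activity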
Numbers stand for hits; i = inactive. This is one part of a sample in which hits are shown more often than they occur.

SMILES	miR-122 inh
COc1cccc(C#Cc2ccc3c(c2)O[C@@H](CN(C)C(=O)CN2CCOCC2)[C@H](C)CN([C@@H](C)CO)S3(=O)=O)c1	i
CCCC#Cc1cnc2c(c1)C(=O)N([C@H](C)CO)C[C@@H](C)[C@@H](CN(C)C(=O)C1CC1)O2	i
C[C@H](CO)N1C[C@H](C)[C@H](CN(C)Cc2ccc(C(=O)Nc3ccccc3N)cc2)Oc2ccc(NC(=O)C3CC3)cc2CC1=O	i
Cc1cc(OCC(O)CN2CCOCC2)cc(C)c1Cl (centres undefined)	i
C[C@H](O)C#Cc1ccc2c(c1)O[C@H](CN(C)C)[C@H](C)CN([C@@H](C)CO)S2(=O)=O	i
COc1cccc(C#Cc2ccc3c(c2)O[C@H](CN(C)C(C)=O)[C@H](C)CN([C@H](C)CO)S3(=O)=O)c1	i
COc1ccccc1C#Cc1cnc2c(c1)C(=O)N([C@H](C)CO)C[C@H](C)[C@@H](CN(C)C(=O)c1ccc3c(c1)OCO3)O2	34.8
CO[C@@H]1CN(C)C(=O)c2cc(NC(=O)Nc3ccccc3)ccc2OC[C@@H](C)NC[C@@H]1C	i
O=C(C1CCCCC1)N1C[C@H]2[C@@H](c3ccccc31)[C@@H](CO)N2C(=O)c1ccccc1	i
C[C@H](CO)N1C[C@H](C)[C@H](CN(C)CC2CCCCC2)Oc2ccc(NC(=O)Nc3ccc(C(F)(F)F)cc3)cc2C1=O	44
C[C@H]1CN([C@@H](C)CO)C(=O)c2cc(C#CC3CCCC3)cnc2O[C@@H]1CN(C)C(=O)C1CCC1	i
CCCNC(=O)N(C)C[C@@H]1Oc2cc(C#Cc3cccc(F)c3)ccc2S(=O)(=O)N([C@H](C)CO)C[C@@H]1C	i
C[C@@H]1CN([C@H](C)CO)C(=O)c2cc(-c3ccncc3)cnc2O[C@H]1CN(C)C(=O)C1CCOCC1	i
C[C@H]1CN([C@@H](C)CO)C(=O)c2cc(-c3cccc(F)c3)cnc2O[C@@H]1CN(C)CC1CCCC1	i
CO[C@@H]1CN(C)C(=O)c2cc(NC(=O)c3ccc(F)cc3)ccc2OC[C@@H](C)N(C)C[C@H]1C	i
C[C@H]1CN([C@@H](C)CO)C(=O)c2cc(C3=CCCCC3)cnc2O[C@H]1CN(C)C(=O)c1ccc(F)cc1	i
COc1ccccc1C#Cc1ccc2c(c1)O[C@H](CN(C)Cc1cncnc1)[C@@H](C)CN([C@H](C)CO)S2(=O)=O	i
COc1ccccc1NC(=O)N(C)C[C@H]1Oc2ncc(C#CCC(C)C)cc2C(=O)N([C@H](C)CO)C[C@@H]1C	i
COc1cccc(C(=O)N2C[C@H]3[C@@H](c4ccccc42)[C@@H](CO)N3C(=O)c2ccc(F)cc2)c1	i
O=S(=O)(Nc1nccs1)c1ccc(NS(=O)(=O)c2cccs2)cc1	39
COc1cccc(NC(=O)N(C)C[C@H]2Oc3cc(C#Cc4ccncc4)ccc3S(=O)(=O)N([C@@H](C)CO)C[C@@H]2C)c1	i
Cc1ccc(-c2ccc3c(c2)O[C@H](CN(C)Cc2cncnc2)[C@H](C)CN([C@@H](C)CO)S3(=O)=O)cc1	57
C[C@@H]1CN([C@@H](C)CO)S(=O)(=O)c2ccc(C#Cc3cccc(F)c3)cc2O[C@H]1CN(C)C(=O)CN1CCOCC1	i
COc1cccc(-c2cnc3c(c2)C(=O)N([C@@H](C)CO)C[C@@H](C)[C@H](CN(C)Cc2cccnc2)O3)c1	i
C[C@@H]1CN([C@@H](C)CO)S(=O)(=O)c2ccc(C#Cc3ccncc3)cc2O[C@@H]1CN(C)C(=O)C1CCCCC1	i
SMILES	miR-122 inh
C[C@@H]1CN([C@H](C)CO)S(=O)(=O)c2ccc(C#C[C@@H](C)O)cc2O[C@@H]1CN(C)Cc1cncnc1	i
CCCC#Cc1cnc2c(c1)C(=O)N([C@H](C)CO)C[C@H](C)[C@H](CN(C)C(=O)c1ccccc1)O2	i
COc1ccc(C#Cc2ccc3c(c2)O[C@H](CN(C)C(=O)CN2CCOCC2)[C@H](C)CN([C@@H](C)CO)S3(=O)=O)cc1	54
C[C@@H]1CCCCO[C@H](CN(C)CC2CCCCC2)[C@H](C)CN([C@@H](C)CO)C(=O)c2cc(NC(=O)Nc3ccc(C(F)(F)F)cc3)ccc2O1	32
COc1cccc(NC(=O)N(C)C[C@@H]2Oc3cc(-c4cccc(C(=O)N(C)C)c4)ccc3S(=O)(=O)N([C@H](C)CO)C[C@H]2C)c1	i
CCC(=O)N(C)C[C@H]1Oc2ncc(C#CC3(O)CCCC3)cc2C(=O)N([C@H](C)CO)C[C@H]1C	i
CCC(=O)Nc1cccc(C(=O)/C=C/c2ccccc2)c1	36
CCCC(=O)Nc1ccc2c(c1)OC[C@@H](C)N(C)C[C@H](C)[C@H](OC)CN(C)C2=O	i
C[C@@H]1CN([C@H](C)CO)S(=O)(=O)c2ccc(C#C[C@@H](C)O)cc2O[C@@H]1CN(C)Cc1cccnc1	i

From PubChem BioAssay
